Rows were chosen to be rich in hits. Some 3.8% of all compounds tested hit in one or more screens of this group.
ATXN2 expr inh – reduces ATXN2 reporter expression in HEK-293 cells | HEK-293 ATXN2-luciferase reporter, luminescence, 24 h | 360,000 tested, 0.72% active | Potency, µM (series often up to 57 µM), without a hit: at the top dose activity change, negative = inhibition, hits mostly inhibitors | AID 1745845; also: % is scaled to controls: 0 for no effect and ±100 for the full control effect; nearly all actives have a fitted effect of over 55% in size
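qHTS (up to 57 uM final) was run with 24 h compound exposure of reporter cells at 37 °C. Each well was multiplexed: SteadyGlo luminescence measured ATXN2-luciferase expression after a fluorogenic Gly-Phe-AFC viability readout (25 uM final).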
TGFb SMAD3 inh – blocks TGF-b signaling | HepG2 CAGA-GFP TGF-b/SMAD3 reporter, GFP fluorescence, 18 h; TGF-beta stimulated, 500 pg/mL final | Potency, µM (top dose mostly 46.1 µM), for inactives: at the top dose activity, negative = inhibition, usual class: inhibitors | 410,000 tested, 1.2% active | AID 588855; also: % is scaled to controls: 0 for no effect and ±100 for the full control effect; nearly all actives have a fitted effect of over 65% in size
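Cell-based qHTS in HEPG2 carrying a CAGA-GFP Smad reporter; compounds added before 500 pg/mL final TGF-beta, 18 h incubation at 37 degrees C, GFP fluorescence quantified per cell by imaging cytometry.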
HepG2 tox-1 – counter-screen for TGF-b inhibitors: cytotoxicity in HepG2 cells. HepG2 CAGA-GFP viability, ATP luminescence, 18 h. Potency, µM (doses to about 46.1 µM), for inactives: at the highest dose activity change, negative = cytotoxicity, usual class: cytotoxic. 410,000 tested, 0.76% active. AID 588856
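HepG2 CAGA-GFP cells (1000/well, DMEM with 1% FBS) received compound, then TGF-beta at 500 pg/mL final, and were incubated 18 hours at 37 degrees C. Viability was read by CellTiter-Glo luminescence. Media-only wells were set as complete cell-killing and DMSO as no toxicity.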
HT1080 IDH1KD tx – toxicity to HT-1080 IDH1 knockdown cells (counter line); HT-1080 IDH1 knockdown viability, ATP luminescence, 48 h; Potency, µM (doses to about 46.1 µM), inactives show at the highest dose activity, negative = toxicity, actives largely listed as cytotoxic; 360,000 tested, 2% active; AID 686971;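 also: 0% = DMSO wells and -100% = cell-free medium wells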
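Cytotoxicity counter-line: IDH1KD HT-1080, 48 h, CellTiter-Glo. Curves classed by r2, magnitude and activity.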
HT1080-NT tox – kills 2HG-producing HT-1080-NT fibrosarcoma cells; Potency, µM (titrated, usually from 46.1 µM), inactives show at the highest dose activity, negative = less viability, usual class: cytotoxic; HT-1080-NT fibrosarcoma viability, CellTiter-Glo ATP luminescence, 48 h; 360,000 tested, 1.6% active; AID 686970;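 also: NT is the 2HG producing partner of a matched IDH1 knockdown line; 0% = DMSO-treated cells and -100% = media-only wells without cells; nearly all actives have a fitted effect of over 55% in size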
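Viability by CellTiter-Glo luminescence after 48 h compound exposure at 37C of HT-1080-NT cells (750/well, RPMI, 5% FBS). % activity scaled between DMSO wells and medium-only wells, then curve-fitted and categorized by curve class.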
S2 tox – cell viability loss in ATXN counter-screen; S2 cells (HEK-293 line with an ATXN2-luciferase reporter) viability, CellTiter-Fluor protease fluorescence, 24 h; Potency, µM (top dose mostly 56.7 µM), most hits filed as cytotoxic; 400,000 tested, 0.49% active; AID 651635; also: nearly all actives have a fitted effect of over 40% in size
TGFb CAGA inh – confirmation of TGF-b signaling inhibitors in HepG2 reporter cells; shares compounds with TGFb SMAD3 inh; HepG2 CAGA-GFP TGF-b reporter, GFP fluorescence, 18 h; cells stimulated with TGF-beta, 500 pg/mL; Potency, µM (doses to about 46.1 µM), without a hit: at the top dose activity, negative = inhibition, usual class: inhibitors; 1,600 tested, 63% active; AID 720534; also: % is scaled to controls: 0 for no effect and ±100 for the full control effect; nearly all actives have a fitted effect of over 65% in size
HepG2 tox-2 – toxic to HepG2 cells in TGF-b counterscreen; shares compounds with TGFb SMAD3 inh; HepG2 CAGA-GFP viability, ATP luminescence, 18 h; cells stimulated with TGF-beta, 500 pg/mL; Potency, µM (titrated, usually from 46.1 µM), without a hit: top-dose activity, negative = cytotoxicity, most hits filed as inhibitors; 1,600 tested, 27% active; AID 720535; also: % is scaled to controls: 0 for no effect and ±100 for the full control effect; nearly all actives have a fitted effect of over 70% in size
CCL64 TGFb inh – TGF-b inhibition, CCL64 orthogonal assay; shares compounds with TGFb SMAD3 inh; Potency, µM (series often up to 46.1 µM), for inactives: at the highest dose activity, negative = inhibition, most hits filed as inhibitors; 1,600 tested, 41% active; CCL64 CAGA-GFP reporter, TGF-b stimulated, GFP fluorescence, 18 h; also: nearly all actives have a fitted effect of over 65% in size
COP TGFb inh – blocks TGF-b signaling in HepG2 COP reporter. shares compounds with TGFb SMAD3 inh. HepG2 COP-GFP TGF-b reporter, GFP fluorescence, 18 h; cells stimulated by added recombinant TGF-beta. Potency, µM (highest dose often 46.1 µM), inactives show at the highest dose activity, negative = inhibition, usual class: inhibitors. 1,600 tested, 3% active. AID 720537; also: nearly all actives have a fitted effect of over 70% in size
Starred values were filed as active, the others as inactive; [ ] = remark or other dose. Calls follow the shape of the dose curve; as a rule, active = well fitted curve in the direction sought with a large enough effect; inconclusive = small, poorly fitted or top-dose-only effect, or another doubt; inactive = no such curve, though single readings can be large; an effect the other way counts as inactive or inconclusive. Potency is read from the fitted curve at half-maximal effect.

`CSCCC(c1nnnn1C1CCCCC1)N1CCC(n2c(=O)[nH]c3ccccc32)CC1` (centres undefined) gave ATXN2 expr inh inconclusive, TGFb SMAD3 inh 14µM*, HepG2 tox-1 -2%, HT1080 IDH1KD tx inconclusive, HT1080-NT tox inconclusive, S2 tox inconclusive, TGFb CAGA inh 26µM*, HepG2 tox-2 -20%, CCL64 TGFb inh -31% and COP TGFb inh -1%.
`CCOC(=O)c1cccc(NC(=O)NCc2ccc3c(c2)CCN3C(=O)c2ccccc2)c1` gave ATXN2 expr inh -1%, TGFb SMAD3 inh inconclusive, HepG2 tox-1 -13% and S2 tox inactive.
Screening COc1ccc(NC(=O)CCOc2cc(C)ccc2C)cc1S(=O)(=O)N1CCCCC1 returned ATXN2 expr inh -24%, TGFb SMAD3 inh -20%, HepG2 tox-1 -22%, HT1080 IDH1KD tx 0%, HT1080-NT tox -4% and S2 tox inconclusive.
`O=C(c1cn(Cc2ccccc2F)c2ncccc12)C(F)(F)F` gave ATXN2 expr inh -4%, TGFb SMAD3 inh inconclusive, HepG2 tox-1 -4%, HT1080 IDH1KD tx -7%, HT1080-NT tox -5%, S2 tox inactive, TGFb CAGA inh inconclusive, HepG2 tox-2 -8%, CCL64 TGFb inh 0% and COP TGFb inh -1%.
Screening O=c1[nH]c2ccccc2n1C1CCN(C(c2cccc3ccccc23)c2nnnn2-c2ccc3c(c2)OCCO3)CC1 (centres undefined) returned ATXN2 expr inh -22%, TGFb SMAD3 inh inconclusive, HepG2 tox-1 -13%, HT1080 IDH1KD tx inconclusive, HT1080-NT tox inconclusive and S2 tox inconclusive.
O=C1NCN(c2ccccc2)C12CCN(C(c1ccccc1)c1nnnn1Cc1ccccc1)CC2 (centres undefined) was read as ATXN2 expr inh inconclusive, TGFb SMAD3 inh 11µM*, HepG2 tox-1 4%, HT1080 IDH1KD tx inconclusive, HT1080-NT tox -29%, S2 tox inconclusive, TGFb CAGA inh 18µM*, HepG2 tox-2 -12%, CCL64 TGFb inh 12µM* and COP TGFb inh -1%.
For Cc1cccc(C(C)C)c1NC(=O)Cn1c(=O)oc2cc(S(=O)(=O)N3CCCC3)ccc21 the results were HepG2 tox-1 -13%.
Screening CSCCC(c1nnnn1Cc1ccccc1)N1CCC2(CC1)C(=O)NCN2c1ccccc1 (centres undefined) returned ATXN2 expr inh -24%, TGFb SMAD3 inh inconclusive, HepG2 tox-1 8%, HT1080 IDH1KD tx -18%, HT1080-NT tox inconclusive and S2 tox inconclusive.
For O=C(CN1CCCC1)c1ccccc1 the results were TGFb SMAD3 inh -1% and HepG2 tox-1 -2%.
Screening CC1CC(C)(O)CC(C(O)CC2CC(=O)NC(=O)C2)C1=O (centres undefined) returned ATXN2 expr inh inconclusive, TGFb SMAD3 inh 0.32µM*, HepG2 tox-1 -3%, HT1080 IDH1KD tx 0.16µM*, HT1080-NT tox inconclusive, S2 tox inconclusive, TGFb CAGA inh 0.13µM*, HepG2 tox-2 inconclusive, CCL64 TGFb inh 0.26µM* and COP TGFb inh 35%.
`C=C1C(C)C2C(Cc3ccccc3)NC(=O)C23C(OC(C)=O)C=CC(C)(O)CC(C)CC=CC3C1O` (centres undefined) gave ATXN2 expr inh 0%, TGFb SMAD3 inh -19%, HepG2 tox-1 -20%, HT1080 IDH1KD tx inconclusive, HT1080-NT tox -4% and S2 tox inconclusive.
Screening CCOC(=O)c1c(N)n(CCCOC(=O)c2ccco2)c2nc3ccccc3nc12 returned ATXN2 expr inh inconclusive, TGFb SMAD3 inh 2.8µM*, HepG2 tox-1 3.5µM*, HT1080 IDH1KD tx 18µM*, HT1080-NT tox 23µM*, S2 tox inactive, TGFb CAGA inh 4.1µM*, HepG2 tox-2 5.2µM*, CCL64 TGFb inh 23µM* and COP TGFb inh 5.8µM*.
`CC1=CC(C)CC(C)OC(=O)CC(c2ccc(O)cc2)NC(=O)C(Cc2c(Br)[nH]c3ccccc23)N(C)C(=O)C(C)NC(=O)C(C)C1` (centres undefined) gave ATXN2 expr inh inconclusive, TGFb SMAD3 inh 16µM*, HepG2 tox-1 -8%, HT1080 IDH1KD tx 0.052µM*, HT1080-NT tox 1.3µM*, S2 tox 0.015µM*, TGFb CAGA inh inconclusive, HepG2 tox-2 inconclusive, CCL64 TGFb inh 0.26µM* and COP TGFb inh 79%.
`OCC1OC(n2cnc3cc(Cl)c(Cl)cc32)C(O)C1O` (centres undefined) gave ATXN2 expr inh 0%, TGFb SMAD3 inh inconclusive, HepG2 tox-1 -45%, HT1080 IDH1KD tx inconclusive, HT1080-NT tox inconclusive and S2 tox inactive.
COc1cc2nc(N(C)C)c(CNCCc3c[nH]c4ccccc34)cc2c(OC)c1OC was read as S2 tox inactive.
CCc1ccc(NC(=O)Cn2c(=O)oc3cc(S(=O)(=O)N4CCCCCC4)ccc32)cc1 was read as HepG2 tox-1 -42%.
`O=c1[nH]c(O)c(N=Nc2ccc(SC(F)F)cc2)c(=O)[nH]1` gave ATXN2 expr inh -3%, TGFb SMAD3 inh -1%, HepG2 tox-1 -8%, HT1080 IDH1KD tx -28%, HT1080-NT tox inconclusive and S2 tox inconclusive.
Oc1cc(Cl)cc(Cl)c1Cl was read as ATXN2 expr inh -10%, TGFb SMAD3 inh inconclusive, HepG2 tox-1 -25%, HT1080 IDH1KD tx -2%, HT1080-NT tox -26% and S2 tox inactive.

Screening data deposited in PubChem BioAssay by National Center for Advancing Translational Sciences (NCATS).
